Screening data: PubChem, National Center for Advancing Translational Sciences (NCATS)
GCN5L2 inh: qHTS Assay for Inhibitors of GCN5L2 | Histone acetyltransferase KAT2A (Homo sapiens), Q92830 | 390,000 tested, 0.21% active | GCN5L2 HAT assay, ThioGlo1 CoA-SH fluorescence | Potency, µM (highest dose often 58.9 µM), inactives show at the top dose activity change, negative = inhibition, usual class: inhibitors | AID 504327, 2011; further: potency means the concentration at half of the fitted maximal effect; on the % scale 0 is the no-effect control and ±100 the full control effect
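GCN5L2 (20 nM) in 50mM HEPES pH 7.5, 0.1mM EDTA, 0.01% Tween-20 preincubated 15 min with compounds at room temperature. Reaction started with H3(1-25) 75uM, acetyl-CoA 70uM, ThioGlo1 50uM; CoA-thiol fluorescence (Ex340/Em540) read at 0 and 20 min.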
Rango dissoc inh: qHTS Assay for Inhibitors of RanGTP induced Rango (Ran-regulated importin-beta cargo) - Importin beta complex dissociation; Snurportin-1 (Homo sapiens) + GTP-binding nuclear protein Ran (Homo sapiens) + Importin …; Biochemical FRET Rango-importin beta, RanGTP-induced dissociation; Potency, µM (titrated, usually from 46.1 µM), without a hit: top-dose activity change, negative = inhibition; 340,000 tested, 0.071% active; calls by dose curve; further: potency means the concentration at half of the fitted maximal effect; % of control where 0% means no effect; nearly all actives have a fitted effect of over 45% in size
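Rango FRET biosensor (snurportin-1 IBB flanked by N-terminal EYFP and C-terminal CFP10) at 0.1 uM, with 0.25 uM importin beta in PBS, 1mM DTT, 0.02% Tween-20, 0.1% BSA. 0.6 uM Ran, 2mM GTP and 0.2 uM RCC1 were then added for 45 min at room temperature. Inhibition read as loss of FRET rise.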
VDR inhibitor: Inhibitors of the vitamin D receptor (VDR): qHTS; Vitamin D3 receptor (Homo sapiens), P11473; VDR-SRC2-3 peptide fluorescence polarization, 2 h; Potency, µM, for inactives: max response, negative = inhibition, actives largely listed as inhibitors; 400,000 tested, 0.93% active; further: potency means the concentration at half of the fitted maximal effect; on the % scale 0 is the no-effect control and ±100 the full control effect
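Signal is fluorescence polarization, reporting how far test compounds block the interaction of VDR with the SRC2-3 coregulator peptide after a 2 h room-temperature incubation.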
Rango complex inh: qHTS Assay for Inhibitors of Rango (Ran-regulated importin-beta cargo) - Importin beta complex formation. Importin subunit beta-1 (Homo sapiens), Q14974. Rango CFP/YFP FRET sensor + importin beta, 45 min. Potency, µM (titrated, usually from 92.2 µM), for inactives: top-dose inhibition of complex formation. 340,000 tested, 0.031% active; calls by dose curve;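 further: potency means the concentration at half of the fitted maximal effect; 0% = DMSO wells and 100% = buffer wells lacking importin beta; nearly all actives have a fitted effect of over 15% in size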
Target sequence (Q14974 whole entry, looked up): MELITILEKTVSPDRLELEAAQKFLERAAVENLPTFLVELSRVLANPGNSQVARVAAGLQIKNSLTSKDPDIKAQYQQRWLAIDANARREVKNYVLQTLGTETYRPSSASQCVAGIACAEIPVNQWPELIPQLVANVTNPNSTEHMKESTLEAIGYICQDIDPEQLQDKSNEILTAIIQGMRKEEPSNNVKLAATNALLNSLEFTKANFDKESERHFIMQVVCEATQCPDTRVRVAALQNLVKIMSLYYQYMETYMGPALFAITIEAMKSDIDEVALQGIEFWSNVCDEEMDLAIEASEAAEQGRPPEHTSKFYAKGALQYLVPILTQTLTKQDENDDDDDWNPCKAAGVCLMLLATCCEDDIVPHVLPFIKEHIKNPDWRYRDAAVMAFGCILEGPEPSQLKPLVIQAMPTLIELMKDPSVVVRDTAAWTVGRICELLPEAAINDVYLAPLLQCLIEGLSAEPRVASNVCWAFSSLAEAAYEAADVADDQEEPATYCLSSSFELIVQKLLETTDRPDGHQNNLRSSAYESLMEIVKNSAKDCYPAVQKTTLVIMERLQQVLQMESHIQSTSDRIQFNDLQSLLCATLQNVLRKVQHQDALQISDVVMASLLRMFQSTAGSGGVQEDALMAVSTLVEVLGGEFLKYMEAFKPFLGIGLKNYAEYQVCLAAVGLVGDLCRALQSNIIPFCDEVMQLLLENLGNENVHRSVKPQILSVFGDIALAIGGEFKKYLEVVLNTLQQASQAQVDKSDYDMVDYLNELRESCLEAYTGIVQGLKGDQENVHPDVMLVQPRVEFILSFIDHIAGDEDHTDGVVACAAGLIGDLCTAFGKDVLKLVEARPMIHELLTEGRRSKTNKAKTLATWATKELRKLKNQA
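FRET biosensor Rango (snurportin 1 IBB between N-terminal EYFP and C-terminal Cerulean), 50 nM in PBS/1 mM DTT/0.02% Tween-20/0.1% BSA, preincubated 5 min RT with compound; 0.125 microM importin beta added, 45 min RT, CFP/YFP FRET ratio read.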
PLK1 PBD block: qHTS for Inhibitors of PLK1-PDB (polo-like kinase 1 - polo-box domain): Primary Screen; Serine/threonine-protein kinase PLK1 (Homo sapiens), P53350; 360,000 tested, 2.8% active; Plk1 PBD binding of FITC phosphopeptide, fluorescence polarization; Potency, µM, inactives show max response, negative = inhibition, most hits filed as inhibitors; further: potency means the concentration at half of the fitted maximal effect; series mostly up to about 57 µM; on the % scale 0 is the no-effect control and ±100 the full control effect; nearly all actives have a fitted effect of over 65% in size
PI5P4Ka inh: qHTS for Inhibitors of phosphatidylinositol 5-phosphate 4-kinase (PI5P4K); 330,000 tested, 1.2% active; Phosphatidylinositol 5-phosphate 4-kinase type-2 alpha (Homo sapiens), P48426; PI5P4Kalpha enzyme, ADP-Glo luminescence, 60 min; active compounds read low; max response, %; active means max response of -50% or lower; inconclusive means between -30% and -50%; inactive means -30% or higher; further: value at the top dose of about 77 µM; on the % scale 0 is the no-effect control and ±100 the full control effect
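Controls without substrate or without enzyme flank wells where PI5P4Kalpha converts substrate using 5 microM ATP (final). Incubation lasts 60 minutes at room temperature; ADP formed is read by ADP-Glo luminescence.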
ADP-Glo interf: qHTS for Inhibitors of PI5P4K: ADP-Glo counter assay; shares compounds with PI5P4Ka inh; ADP-Glo detection counter-screen, luciferase luminescence, no enzyme; Potency, µM (doses to about 76.9 µM), without a hit: at the highest dose activity change, negative = inhibition, actives largely listed as inhibitors; 1,100 tested, under 10 active; AID 743285, 2014
* marks the source's active call; other numbers are inactive results; ? = inconclusive; / = no result shown. An excerpt weighted towards active compounds, which were near 3.6% of everything screened. Unless noted, the call rests on the fitted dose curve; in most records, active means well fitted curve in the direction sought with a large enough effect; inconclusive means small, poorly fitted or top-dose-only effect, or another doubt; inactive means no such curve, though single readings can be large; an effect the other way counts as inactive or inconclusive.

SMILES	GCN5L2 inh	Rango dissoc inh	VDR inhibitor	Rango complex inh	PLK1 PBD block	PI5P4Ka inh	ADP-Glo interf
CCOc1ccccc1/C=C\c1nc(O)c([N+](=O)[O-])c(=O)[nH]1	-7%	18%	?	4%	0%	?	/
CCCc1c(O)nc(SCC(=O)NCc2ccco2)[nH]c1=O	-5%	24%	13%	0%	4%	?	/
O=C1CCC(C(=O)Nc2ccc([N+](=O)[O-])cc2)N1 (stereo not drawn)	-11%	-16%	?	?	-1%	-54*	-5%
COc1cc(C(=O)Nc2scc(-c3ccc(C)cc3)c2C(=O)O)cc(OC)c1OC	-14%	-6%	?	4%	-24%	-85*	7%
CCOC(=O)c1cccc(NC(=O)C2CCN(S(=O)(=O)c3cn(C)cn3)CC2)c1	26%	/	2%	/	/	/	/
COCCOC(=O)C1=C(C)NC(=O)NC1c1cn(-c2ccccc2)nc1-c1ccccc1 (stereo not drawn)	0%	/	17%	/	/	/	/
NC(=O)c1ccc(-n2c(CCC(=O)O)ccc2-c2cccs2)cc1	?	-16%	-19%	-6%	-13%	-80*	2%
Cc1oc2ccc(OCc3ccccc3Cl)cc2c1C(=O)O	3%	-12%	-2%	2%	-8%	-61*	-5%
CN(C)CCNC(=O)C(=O)NCC(c1cccnc1)N1CCN(c2ccccc2)CC1 (stereo not drawn)	-3%	/	6%	/	/	/	/
Fc1cc2[nH]c(=S)[nH]c2cc1Cl	?	12%	-8%	2%	0%	-13	/
Nc1nc(Nc2cccc(Cl)c2)nc(NCc2ccco2)c1[N+](=O)[O-]	2%	1%	-17%	-3%	-6%	-54*	-2%
O=C(O)C1Nc2c(Cl)cc(Cl)c(Cl)c2C2C=CCC12 (stereo not drawn)	/	7%	?	-1%	24µM*	-76*	0%
CC1(C)CC(=O)C(C(C2=C(O)CC(C)(C)CC2=O)c2cccnc2)C(=O)C1 (stereo not drawn)	-6%	0%	-10%	-2%	-29%	9	/
COc1ccc(C(CC(=O)Nc2ccc(OC)c(OC)c2)N2Cc3ccccc3C2=O)cc1 (stereo not drawn)	-8%	/	12%	/	/	/	/
CC(C)(C)c1csc(NC(=O)c2ccncc2)n1	2%	18%	19%	-2%	-3%	-5	/
Cc1ccc(C(=O)OC(C(=O)Nc2ccc(Cl)cc2C(F)(F)F)c2ccccc2)cc1 (stereo not drawn)	0%	-12%	3%	0%	-11%	2	/
Cc1cccc(OCC(=O)Nc2cccc(C(=O)Nc3ccccc3C(=O)O)c2)c1	-11%	3%	-3%	-5%	-18%	-52*	5%
COc1ccc(NC(=O)CN(C)C(=O)c2cc(-c3ccco3)nc3ccccc23)cc1	20µM*	5%	-6%	-6%	?	-74*	-5%
Cc1ccc(Sc2ccc(N3CCCC(C(=O)Nc4ccc(F)cc4)C3)nn2)cc1 (stereo not drawn)	2%	/	-11%	/	/	/	/
Cc1noc(C)c1S(=O)(=O)NCCc1csc2nc(-c3ccc(Cl)cc3)nn12	-2%	/	9%	/	/	/	/
CCOC(=O)CSc1ccc2nnc(-c3cccs3)n2n1	-8%	-6%	0%	1%	-28%	-51*	-7%
O=c1c2ccccc2cnn1-c1nc2ccccc2[nH]1	-1%	-4%	13%	-3%	-27%	-50*	25µM*
COc1ccc(-c2nn3c(-c4ccccc4C)nnc3c3ccccc23)cc1	-6%	/	-8%	/	/	/	/
